The text below walks through data of PubChem BioAssay AID686978 (National Center for Advancing Translational Sciences (NCATS), 2013).

About 64,000 (15%) of roughly 420,000 compounds were called active. Roughly 27% stayed inconclusive and do not appear here. The call rests on the fitted dose curve; in most records, active means well fitted inhibition curve with a large enough effect; inconclusive means small, poorly fitted or top-dose-only effect; inactive means flat fitted curve, though single readings scatter. These entries were drawn from the full list. A call without a number means that no potency is given here.
Potency means the concentration at half of the fitted maximal effect.

A short description of the assay: qHTS for Inhibitors of human tyrosyl-DNA phosphodiesterase 1 (TDP1): qHTS in cells in absence of CPT. Further: nearly all actives have a fitted effect of over 55% in size. The settings on record: DT40 Tdp1-/- hTDP1 cells, no CPT, ATP luminescence, 48 h; activity change, negative = growth inhibition: at 46.2 µM (top of the series). The essentials: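 Luminescent ATP content (CellTiter-Glo) served as the growth readout. Knockout chicken DT40 cells expressing human TDP1 were exposed to compounds without camptothecin for a minimum 48 hr at 37 °C.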
For orientation: qHTS replaces the single test concentration by a dilution series.
With `COc1ccc(C(=O)n2nc(C)c(Br)c2C)cc1OC`, the Potency entry was “inactive”.
In the case of `CCOc1ccc(CCNC(=O)Nc2ccccc2)cc1OCC`, the Potency entry is “inactive”.
With `Cc1nn(CC(=O)NCC2CCCO2)c(=O)c2cc3ccccc3n12` (stereo unspecified), the Potency result was “inactive”.
With `CNC(=O)c1sc(NCc2ccccc2OC)nc1C`, the Potency entry is “inactive”.
On to `CC1CCN(Cc2nc(-c3ccc(Cl)cc3)no2)CC1`, for which the Potency entry was “inactive”.
The entry for `O=C(Oc1ccccc1)Oc1ccc2c(c1)oc(=O)c1ccccc12` is “inactive”; for `CC(C)Cc1nc(Cl)c(C#N)c2c1CCC2` it is “inactive”; for `NC1=NOC(=O)C1C1CCCCC1` (stereo unspecified) it is 18.4 µM (active).
Turning to `OCCNc1nc(Nc2ccc(Cl)c(Cl)c2)nc2ccccc12`, the Potency was 16.4 µM (active).
Then `NNC(=O)C1CCCn2c1nc1sc3c(c1c2=O)CCCC3` (stereo unspecified), with “inactive”.
As to `CC(=O)NC(Cc1ccc(F)c(F)c1)C(=O)NC1CCN(C(=O)c2ccc(C)cc2)CC1` (stereo unspecified), the Potency entry was “inactive”.
Turning to `COc1ccccc1CNC(=O)c1ccc(-n2c(C)cc3c2CCCC3)cc1`, the Potency was 14.6 µM (active).
For the molecule `CCCOc1ccc(N2CC(C(=O)Nc3ccccn3)CC2=O)cc1` (stereo unspecified), the Potency entry was “inactive”.
As for `Cc1ccc2nnn(Cc3cccc(C(C)(C)C)c3O)c2c1`, the Potency was 11.6 µM (active).
On to `CCOC(=O)c1cccc(NC(=O)C2CCCN(S(=O)(=O)c3cnc[nH]3)C2)c1` (stereo unspecified), for which the Potency entry was “inactive”.
In the case of `O=C1CCN(C(=S)NCCc2ccccc2)CC1`, the Potency result was “inactive”.
Turning to `Cc1ccc(NC(=O)Cn2c(C)csc2=O)cc1`, the Potency entry was “inactive”.
Then `O=C(NCCN1CCOCC1)Nc1cccc(Cl)c1`, with “inactive”; and `Cc1cc(C(=O)OCC(=O)Nc2ccccc2Cl)c(C)o1`, with “inactive”; and `C/C(=N\Nc1ccccc1)c1cccs1`, with “inactive”.
Take `C[C@H]1CN([C@@H](C)CO)C(=O)c2cc(-c3ccccc3F)cnc2O[C@H]1CN(C)C(=O)C1CCOCC1`: the Potency result is “inactive”.
Regarding `COc1cccc(NC(=O)C2(C)CCN2Cc2ccccc2Cl)c1` (stereo unspecified), the Potency was 25.9 µM (active).
With `CCN(C(=O)COC(=O)c1sccc1C)c1c(N)n(Cc2ccccc2)c(=O)[nH]c1=O`, the Potency result was “inactive”.
On to `CC(C)CC1(C)NC(=O)N(CC(=O)Nc2ccc3c(c2)OCCO3)C1=O` (stereo unspecified), for which the Potency result was “inactive”.
In the case of `CN1CCN(CC#CCC2(O)c3ccccc3-c3ccccc32)CC1`, the Potency entry is “inactive”.
Consider `C[N+]1(CC(O)COc2ccccc2)CCN(C(=O)c2ccc([N+](=O)[O-])cc2)CC1` (stereo unspecified), for which the Potency result is “inactive”.
For `COc1ccccc1N1CCC(N2CCN(CC(C)(C)C)C(CCO)C2)CC1` (stereo unspecified), the Potency entry was “inactive”.
On to `O=C1NC(c2cccc(Cl)c2)Nc2ccccc21` (stereo unspecified), for which the Potency was 16.4 µM (active).
As for `COc1ccc(S(=O)(=O)NCCSc2nnnn2-c2ccccc2)cc1`, the Potency result was “inactive”.
`CCc1ccccc1N(CC(=O)NCCSCc1ccco1)S(C)(=O)=O`: the Potency result is “inactive”.
As to `Cc1ccc(SCC(=O)c2cc(C)c(OC(=S)N(C)C)c(C)c2)cc1`, the Potency is 18.4 µM (active).
As for `COC(C[C@@H](O)C[C@H](O)[C@H](C)OCc1ccccc1)OC`, the Potency entry was “inactive”.
Turning to `O=C(CCCN1C(=O)/C(=C/c2ccccc2)SC1=S)Nc1ccc(O)cc1`, the Potency result was “inactive”.
Consider `C[C@H]1[C@H]2c3nc4ccccc4n3C[C@H]1ON2C1CCCCC1`, for which the Potency result is “inactive”.
Consider `N#CCCn1ncc2ccccc21`, for which the Potency entry is “inactive”.
With `O=C(Nc1ccccc1)C1CCN(C(=O)c2ccc(Br)cc2)CC1`, the Potency entry is “inactive”.
Take `Cc1ccc(C(=O)N2CCc3cc(CNC(=O)c4ccc(Br)cc4)ccc32)cc1`: the Potency was 14.6 µM (active).
In the case of `CCN(CC)C(=O)C1=C(C)N(Cc2ccccc2)C(=O)C(CC(=O)NC(c2ccccc2)c2ccccc2)C1` (stereo unspecified), the Potency was 18.4 µM (active).
As to `CC(C)(C)c1ccc(CN2C(=O)c3ccccc3S2(=O)=O)cc1`, the Potency was 20.6 µM (active).
`CN(C(=O)CSc1nnc(-c2ccc(C(C)(C)C)cc2)n1C)C1CCS(=O)(=O)C1` (stereo unspecified): the Potency result is “inactive”.
The entry for `CC(C)CNS(=O)(=O)c1ccc(OCC(=O)Nc2ccc3c(c2)OCO3)c(Cl)c1` is “inactive”.
In the case of `Cc1cc(=O)c2cc(C(=O)Nc3cccc(C)c3C)ccc2[nH]1`, the Potency entry was “inactive”.
Then `COc1cc2nc(N3CCCN(C)CC3)nc(NC(C)C)c2cc1OC`, with 12.6 µM (active).
In the case of `Cc1ccc(S(=O)(=O)N2CCCCC2)cc1C(=O)N1CCN(CCO)CC1`, the Potency entry is “inactive”.
On to `COc1ccccc1OCC(O)CN1CCOCC1` (stereo unspecified), for which the Potency result was “inactive”.
For the molecule `CCCCn1c(N)c(N(Cc2ccccc2OC)C(=O)COc2cc(C)ccc2Cl)c(=O)[nH]c1=O`, the Potency entry is “inactive”.
Take `CCOC(=O)N1CCC(Nc2c(NCCCN3CCN(CC)CC3)c(=O)c2=O)CC1`: the Potency entry is “inactive”.
Consider `CC(C)(C)Nc1nc(-c2ccccn2)nc2ccccc12`, for which the Potency was 4.11 µM (active).
With `COc1cc(C(=O)N2CCN(C/C=C/c3ccccc3)CC2)cc(OC)c1C`, the Potency is 29.1 µM (active).
Turning to `COc1ccc(CCNC(=O)c2cn(C)c3ccc(S(=O)(=O)N(C)C4CCCCC4)cc3c2=O)cc1OC`, the Potency result was “inactive”.
With `O=C(NCC12CC3CC(C1)CC(CNC(=O)N1CCCC1)(C3)C2)N1CCCC1`, the Potency result is “inactive”.
For `CN(C(=O)C1CCOC1)c1nnc(-c2cccnc2)s1` (stereo unspecified), the Potency result is “inactive”.
The entry for `CC(=O)NCC(=O)N(Cc1ccco1)C1(C(=O)NC2CCCC2)CCCCC1` is “inactive”; for `CN(C)c1ccc(S(=O)(=O)NCC(=O)NCC2CCCCC2)cc1[N+](=O)[O-]` it is “inactive”.
The figure for `CCOc1ccc(C(=O)NC(=S)Nc2ccc(N3CCOCC3)c(Cl)c2)cc1[N+](=O)[O-]` is 8.2 µM (active).
On to `NC(=O)Cc1ccc2c(c1)[nH]c1ccccc12`, for which the Potency result was “inactive”.
With `Cc1cc(NC(=O)CN2CCC(O)(c3cccc(F)c3)CC2)no1`, the Potency result was “inactive”.
Take `CC1CN(C(=S)Nc2ccc(S(N)(=O)=O)cc2)CC(C)O1` (stereo unspecified): the Potency result was “inactive”.
The entry for `CCn1c2ccccc2c2nnc(N3CCN(c4cc(C)ccc4C)CC3)nc21` is “inactive”.
Regarding `COC(=O)C(NC(C)=O)(Nc1nc2c(s1)CCCC2)C(F)(F)F` (stereo unspecified), the Potency entry was “inactive”.
For `COC(=O)c1c(NC(=O)CCCC(=O)O)sc2c1CCCCC2`, the Potency result was “inactive”.
For the molecule `COc1ccccc1NC(=O)C1CCN(C(=O)c2ccc(C(C)(C)C)cc2)CC1`, the Potency was 16.4 µM (active).
For the molecule `COc1ccc(-c2cn3cccnc3n2)cc1`, the Potency result is “inactive”.
The entry for `Cc1ccc(Cc2c(C)nc3nc(SCC(=O)NCCN4CCOCC4)nn3c2C)cc1` is “inactive”; for `COc1ccc(/C(N)=N/OC(=O)Oc2ccccc2)cc1` it is “inactive”.
The entry for `O=C(Nc1cccc2ccccc12)N1CCN(Cc2ccc3c(c2)OCO3)CC1` is “inactive”.
On to `Cc1c(NC(=O)CSc2nnnn2-c2ccc(C(=O)O)cc2)c(=O)n(-c2ccccc2)n1C`, for which the Potency entry was “inactive”.
Then `O=C(NNC1=NCCC1)c1cccc(S(=O)(=O)N2CCCCC2)c1`, with “inactive”; and `O=C(COC(=O)c1ccccn1)NNC(=O)c1ccc([N+](=O)[O-])cc1`, with “inactive”; and `COc1ccccc1OC(C)C(=O)Nc1ccc(S(=O)(=O)Nc2nccs2)cc1` (stereo unspecified), with “inactive”.
Then `Oc1ccc2ccccc2c1N=Nc1nccs1`, with 0.651 µM (active); and `CC(=O)N1CCN(S(=O)(=O)c2cccc(C(=O)NC3CCC(C)CC3)c2)CC1` (stereo unspecified), with “inactive”.
As for `CCCNC(=O)c1cc(C2CCCCN2C(=O)OC)on1` (stereo unspecified), the Potency entry is “inactive”.
In the case of `N#CC1=C(N)N(c2ccc(F)cc2)C(=O)C1`, the Potency result was “inactive”.
Consider `N#Cc1ccc(-c2ccc(F)cc2)nc1Sc1ccccc1`, for which the Potency entry is “inactive”.
As for `CCCCOc1ccc(CN2C(=O)C(=O)c3cc(Br)cc(C)c32)cc1OC`, the Potency was 1.16 µM (active).
For `CCc1ccc(OCC2c3cc(OC)c(OC)cc3CCN2C(C)=O)cc1` (stereo unspecified), the Potency was 13 µM (active).
As to `COc1cccc(NC(=O)C2CCCN2C(=O)OCc2ccccc2)c1` (stereo unspecified), the Potency result is “inactive”.
As to `COc1ccccc1CCNC(=O)CSc1nnc2ccc(-c3cccnc3)nn12`, the Potency result was “inactive”.
As for `CC1CC1C(=O)OCC(=O)Nc1cccc(F)c1` (stereo unspecified), the Potency entry is “inactive”.
For the molecule `S=c1[nH]nc(/C=C/c2ccccc2)o1`, the Potency result was “inactive”.
Regarding `COc1ccc(/C=C(\NC(=O)c2ccccc2)C(=O)NCCN2CCOCC2)cc1OC`, the Potency entry was “inactive”.
Turning to `Fc1ccc(Br)cc1/C=N/n1cnnc1`, the Potency result was “inactive”.
For the molecule `CCc1ccc(-c2nnn(Cc3nn[nH]n3)n2)cc1`, the Potency entry is “inactive”.
As for `CC(C(=O)O)N1C(=O)c2cccc3cccc1c23` (stereo unspecified), the Potency result was “inactive”.
Consider `Cc1cc(C)cc(OCC(=O)NC(C)c2ccccc2)c1` (stereo unspecified), for which the Potency entry was “inactive”.
With `COc1ccc(C2CC(=O)Oc3ccc(C(C)(C)C)cc32)cc1` (stereo unspecified), the Potency entry is “inactive”.
In the case of `N[C@H]1CN(c2c(F)cc3c(=O)c(C(=O)O)cn(C4C[C@H]4F)c3c2Cl)CC12CC2` (stereo partly specified), the Potency entry is “inactive”.
For the molecule `COCCC(=O)Nc1ccc2c(c1)CN(C(=O)CCOC)CC2`, the Potency result was “inactive”.
`CN(C)CCCN1C(=O)CSC1c1ccc([N+](=O)[O-])cc1` (stereo unspecified): the Potency entry is “inactive”.
With `Cc1ccc(NC(=O)CN2CCc3ccccc3C2)cc1`, the Potency entry is “inactive”.
Consider `COc1ccc(OCc2ccc(-c3nc(C#N)c(N4CCN(c5ccccc5)CC4)o3)o2)cc1`, for which the Potency result is “inactive”.
The entry for `Cc1ccc(-n2c(SCC(=O)Nc3cccc(F)c3)nc3c(oc4ccccc43)c2=O)cc1C` is “inactive”.
With `COC(=O)CNc1nc(Cl)nc(N2CCC(C)CC2)n1`, the Potency result was “inactive”.
Regarding `CCC(=O)NC(=S)Nc1ccc(NC(=O)c2ccco2)c(Cl)c1`, the Potency entry is “inactive”.
As for `Cc1sc2nc(SCCO)n(-c3ccccc3)c(=O)c2c1C`, the Potency was 13 µM (active).
Regarding `Cc1noc(C)c1NC(=O)Nc1cccc2c1O[C@H](CN(C)C(=O)Nc1ccccc1)[C@@H](C)CN([C@H](C)CO)C2=O`, the Potency result is “inactive”.
Then `O=c1c2ccccc2ncn1CCCCOc1ccccc1F`, with “inactive”.
Turning to `CN(C)S(=O)(=O)c1ccc(C(=O)NCC2(N3CCOCC3)CCCCC2)cc1`, the Potency entry was “inactive”.
The entry for `COc1cc(C2C(C(=O)c3cccs3)=C(O)C(=O)N2CCN2CCOCC2)ccc1OCCC(C)C` (stereo unspecified) is “inactive”; for `N#Cc1ccc(C2=CC(=O)C[C@H](c3ccc(Cl)cc3)C2)cc1` it is 14.6 µM (active).
